Five molecules from PubChem BioAssay can be followed below.

Activity calls are given as the source filed them.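 Rule for the calls, unless noted: active = visually confirmed hit in the image check and inhibition above 20%; inconclusive = visually confirmed hit but inhibition not above 20%; inactive = no visual hit in the image check.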

Assay [1] in a line: inhibitors of TNFa-induced NFkB p65 translocation, primary screen, imaging, HUVEC, MLSMR starter and 10KST1 sets (AID 438;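 active = inhibition above 20% together with a positive visual image hit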;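 note: compound added about 3h40 before a 20 min TNFalpha stimulation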;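 for inhibition: signal is the nuclear over cytoplasmic p65 intensity ratio per well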). The note with it: HUVEC TNFa-induced p65 nuclear translocation; cell count: measured here: nuclei count (cytotoxicity indicator), at 2.08 µM; inhibition: at 2 µM, stronger effect = higher value, 0% TNFa-plus-vehicle, 100% no-TNFa wells.
Assay [2] is described as follows: reduction of polyQ htt aggregates in cells – imaging, exon1htt(103Q)mCFP cells, high-content imaging, primary screen (AID 483;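 active = visual image review flags a hit and inhibition of aggregation exceeds 20%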;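 note: compound exposure lasted 3 days before fixation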;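 for nuclei count: percent of the per-plate median nuclei count of sample wells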). The note with it: exon1htt(103Q)mCFP cell line, aggregate imaging, at 2 µM; inhibition of aggregation: stronger effect = higher value; nuclei count: measured here: cell count, toxicity.
Assay [3] in a line: endothelial E-selectin expression blockers – imaging, HUVEC, immunofluorescence, MLSMR starter and 10KST1 sets, primary screen (AID 487).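 For inhibition: signal is fraction of cell area covered by stained E-selectin grains.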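 For nuclei count: 100% = median nuclei count of all wells on the same plate.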 To be noted: HUVEC TNFalpha-induced E-selectin immunofluorescence imaging, at 2 µM; inhibition: stronger effect = higher value; nuclei count: measured here: cell number, toxicity.
A short description of assay [4]: Primary imaging screen for DUSP6 inhibitors that restore phospho-Erk in transfected HeLa cells, chemical complementation (AID 609;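 active = compounds giving at least 50% inhibition in the cell-based MKP-3 phosphatase rescue imaging test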;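 for inhibition: phospho-Erk level distribution per well compared with pooled transfected vehicle control wells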). To be noted: HeLa MKP-3 transfected, phospho-Erk imaging KS statistic, at 10 µM, cells stimulated with TPA for 15 min.
For assay [5], the target named is Dual specificity protein phosphatase 6 (Homo sapiens) (UniProt Q16828). Described as above. The note with it: HeLa MKP-3 transfected, phospho-Erk imaging KS statistic; at 10 µM; stronger effect = higher value; cells stimulated with TPA for 15 min.
Sequence of Dual specificity protein phosphatase 6 (Homo sapiens) (Q16828 whole entry, looked up): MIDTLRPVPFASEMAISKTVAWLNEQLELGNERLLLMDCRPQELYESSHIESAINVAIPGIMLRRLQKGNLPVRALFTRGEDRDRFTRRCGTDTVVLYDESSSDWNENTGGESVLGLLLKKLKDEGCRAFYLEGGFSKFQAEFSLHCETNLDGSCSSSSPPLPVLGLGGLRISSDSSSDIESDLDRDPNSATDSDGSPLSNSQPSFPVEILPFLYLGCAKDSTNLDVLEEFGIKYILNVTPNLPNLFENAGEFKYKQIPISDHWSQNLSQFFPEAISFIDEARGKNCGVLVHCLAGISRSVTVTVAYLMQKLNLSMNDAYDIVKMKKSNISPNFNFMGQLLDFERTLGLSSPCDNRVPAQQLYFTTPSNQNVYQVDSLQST
In assay [6] the target is Voltage-gated potassium channel subunit beta-2 (Rattus norvegicus) (UniProt P62483). The assay is described as follows: inhibitors of rat Kvbeta2 reductase activity – biochemical, NADPH fluorescence, primary screen (AID 622;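 active = fluorescence slope higher than the sample average by over 3 SD, cut at about -0.22 in these data, passing the limit was not always enough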;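 note: slope of raw intensity against log time taken from 70 to 1610 s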). To be noted: recombinant KvBeta, 4-cyanobenzaldehyde reduction, at 10 µM, stronger effect = higher value.
Sequence of Voltage-gated potassium channel subunit beta-2 (Rattus norvegicus) (P62483 whole entry, looked up): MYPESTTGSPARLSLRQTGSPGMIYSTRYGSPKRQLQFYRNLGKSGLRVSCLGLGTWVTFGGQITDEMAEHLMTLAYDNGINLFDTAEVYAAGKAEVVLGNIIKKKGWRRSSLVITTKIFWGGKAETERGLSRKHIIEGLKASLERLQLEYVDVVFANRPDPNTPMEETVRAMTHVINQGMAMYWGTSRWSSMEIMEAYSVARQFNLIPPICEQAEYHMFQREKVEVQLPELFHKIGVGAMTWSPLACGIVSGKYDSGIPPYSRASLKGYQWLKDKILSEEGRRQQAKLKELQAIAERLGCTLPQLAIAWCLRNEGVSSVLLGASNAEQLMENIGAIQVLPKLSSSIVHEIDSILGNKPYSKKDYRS
For assay [7] the target is unchanged. The experiment in a line: enhancers of rat Kvbeta2 NADPH turnover – biochemical, NADPH fluorescence, primary screen (AID 623;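 active = NADPH fluorescence slope more negative than the mean of all samples by about 3 SD, 99.7% confidence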;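 note: fluorescence intensity change per second fitted from 20 to 320 s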). To be noted: Recombinant KvBeta, NADPH fluorescence decrease slope, 10 min; at 10 µM; stronger effect = lower value.
In assay [8] the target is Alpha-2C adrenergic receptor (Homo sapiens) (UniProt P18825). The experiment in a line: compounds altering alpha2C-coupled GIRK flux – cell-based, HEK293 alpha2C/GIRK1/2, thallium flux, primary screen (AID 624;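 active = fluorescence slope after compound addition differing from the mean of all screened samples at 99.7% confidence, in either direction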;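 note: slope of fluorescence ratio to pre-addition baseline per second over 15 to 24 s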). To be noted: thallium flux BTC fluorescence, at 10 µM, actives lie on both sides.
Sequence of Alpha-2C adrenergic receptor (Homo sapiens) (P18825 whole entry, looked up): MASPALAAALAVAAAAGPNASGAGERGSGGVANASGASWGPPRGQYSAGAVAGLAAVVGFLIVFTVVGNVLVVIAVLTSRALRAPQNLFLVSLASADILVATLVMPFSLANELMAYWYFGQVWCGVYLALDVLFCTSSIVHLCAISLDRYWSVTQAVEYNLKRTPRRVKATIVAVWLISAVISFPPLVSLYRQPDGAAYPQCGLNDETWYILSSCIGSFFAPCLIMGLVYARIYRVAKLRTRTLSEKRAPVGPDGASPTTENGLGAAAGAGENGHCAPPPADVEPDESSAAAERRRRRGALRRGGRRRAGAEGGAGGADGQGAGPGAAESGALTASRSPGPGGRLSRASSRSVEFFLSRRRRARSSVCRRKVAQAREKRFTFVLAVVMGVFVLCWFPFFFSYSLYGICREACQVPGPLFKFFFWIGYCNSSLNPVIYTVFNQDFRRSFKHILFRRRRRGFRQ
Assay [9] concerns the target Muscarinic acetylcholine receptor M4 (Homo sapiens) (UniProt P08173). The experiment in a line: M4-linked GIRK flux change, two-sided – cell-based, HEK293 M4/GIRK, thallium flux, BTC-AM, M4 allosteric agonist project, primary screen (AID 625;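 active = fluorescence slope after compound addition differing from the mean of all tested samples at 99.7% confidence, mostly higher but some lower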;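 note: thallium influx through GIRK channels coupled to M4 in HEK293 cells with BTC-AM dye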). To be noted: at 10 µM, actives lie on both sides.
A short description of assay [10]: inhibitors of larval lipid processing in zebrafish, primary screen, whole organism, PED6 fluorescence, gall bladder and intestine (AID 686;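 active = a full or partial loss of lipid-probe fluorescence in the fish gall bladder, intestine or both, judged by eye; inactive = no fluorescence loss, or compound toxic to the fish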;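 note: larvae 5 to 7 days old with five fish per well; signal comes from phospholipase A2 cleavage of quenched PED6 carried via bile; overnight exposure to compound and PED6 before scoring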). The note with it: Zebrafish larvae PED6 lipid processing, fluorescence scoring; screened at 20 µM (by protocol).
Assay [11] is described as follows: loss of swimming-algae plug formation – whole organism, Chlamydomonas reinhardtii, WT vs cilia-less mutant, absorbance, 96-well, primary screen (AID 463189;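 active = inhibition at or above 50% relative to wild type and mutant plate controls; inactive = inhibition below 50%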;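 note: 0% = wild type cc124 cells in DMSO and 100% = ciliumless bld1 mutant cells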). The note with it: Chlamydomonas reinhardtii gravitaxis, OD600 absorbance, 2 days; at 10 µM; stronger effect = higher value.
A short description of assay [12]: blockers of RIG-like receptor reporter activation – cell-based, Sendai virus stimulus, luciferase, 10K MLSCN set, TLR/RLR signaling modifier project, primary screen (AID 602276;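 active = inhibition at or above 50% at 10 µM; inactive = inhibition below 50%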;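 note: firefly luciferase from ISG56 promoter only with Renilla not read in this screen; 0% = Sendai virus plus DMSO and 100% = medium plus DMSO without virus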). The note with it: HEK293 RL24 IRF3 luciferase reporter, at 10 µM, stronger effect = higher value. For orientation: Reporter assays use an easily measured gene product as a stand-in for the process of interest.

Assay [13] in a line: TLR3 IRF3 reporter activation blockers – cell-based, poly I:C stimulus, luciferase, 10K MLSCN set, primary screen (AID 602277;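 active = inhibition of the reporter signal at or above 50%; inactive = inhibition below 50%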). To be noted: HEK293-TLR3 RL24 IRF3 luciferase reporter, at 10 µM, stronger effect = higher value.
Where [14] appears, read: measured here: cell density z-score.
The mark [15] stands for this setting: measured here: nuclear c-Myc green intensity z-score.
[16] abbreviates: measured here: nuclear pErk red intensity z-score, stronger effect = higher value.

Sequence of Muscarinic acetylcholine receptor M4 (Homo sapiens) (P08173 whole entry, looked up): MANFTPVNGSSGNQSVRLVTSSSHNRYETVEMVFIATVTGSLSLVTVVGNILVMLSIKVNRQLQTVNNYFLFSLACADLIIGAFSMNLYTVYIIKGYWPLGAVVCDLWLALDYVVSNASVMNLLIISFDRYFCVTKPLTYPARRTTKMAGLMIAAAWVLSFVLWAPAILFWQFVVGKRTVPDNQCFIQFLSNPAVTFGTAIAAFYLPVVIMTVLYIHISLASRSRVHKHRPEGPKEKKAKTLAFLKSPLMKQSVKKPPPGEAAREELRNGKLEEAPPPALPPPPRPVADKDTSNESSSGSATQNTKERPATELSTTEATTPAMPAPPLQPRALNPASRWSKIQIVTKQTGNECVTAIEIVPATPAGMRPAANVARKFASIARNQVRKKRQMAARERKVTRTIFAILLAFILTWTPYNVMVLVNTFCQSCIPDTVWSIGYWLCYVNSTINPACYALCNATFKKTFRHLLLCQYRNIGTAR

In general, inhibition refers to the drop in the measured response relative to a control, in per cent. Take `CN1CCN(c2nc3c(c(=O)n(C)c(=O)n3C)n2Cc2cccc3ccccc23)CC1`: in [1], the cell count turned out to be 371. Also, the inhibition was 4.9% (inactive) in assay [1]; -77.4% (inactive) in assay [3]; -13.1% (inactive) in [5]; 28.5% (inactive) in [11]; 9.16% (inactive) in [12]; 19.8% (inactive) in assay [13]. Further, the inhibition of aggregation in [2] was 6.9% (inactive). The nuclei count was 109% in assay [2] and 102% in [3]. In addition, the z-score is -0.546 in assay [4] (setting [14]), -0.191 in [4] (setting [15]) and 0.82 in assay [4] (setting [16]). The fluorescence slope in assay [6] is -0.457 (inactive); in [9], 0.0044 (inactive). Also, the NADPH fluorescence slope in assay [7] was -6.9e-05 (inactive). Also, the slope in assay [8] is 0.00582 (inactive). Besides, the result in assay [10] was inactive.
Take `COc1ccc(OC)c(C2/C(=C(\O)c3ccc4c(c3)OCCO4)C(=O)C(=O)N2CCCN(C)C)c1` (stereo not given): in assay [1], the cell count worked out at 490. The inhibition in assay [1] was -0.9% (inactive); in assay [3], -76.5% (inactive); in assay [5] it was 18.2% (inactive); in [11], 40.2% (inactive); in assay [12], 11% (inactive); in assay [13], 23.3% (inactive). Further, the inhibition of aggregation in [2] was -12.7% (inactive). For the same molecule, the figures for the nuclei count in assay [2] and in [3] were 115% and 130%, respectively. Moreover, the z-score in assay [4] (setting [14]) was 0.935; in [4] (setting [15]), 0.819; in assay [4] (setting [16]) it was -1.07. For the same molecule, the fluorescence slope was -0.459 (inactive) in [6] and 0.00426 (inactive) in assay [9]. Further, the NADPH fluorescence slope in assay [7] was -0.000132 (inactive). Besides, the slope in [8] was 0.0076 (inactive). Besides, in assay [10], the call was inactive.
With `CCCCc1nc(NCCN2CCOCC2)c(C#N)c2c1COC(C)(C)C2`, in assay [1], the cell count was 472. Further, the inhibition in [1] was -7.6% (inactive); in assay [3], -75.1% (inactive); in assay [5], 3.42% (inactive); in assay [11], 98.1% (active); in [12], 15.9% (inactive); in [13], 10.1% (inactive). Besides, the inhibition of aggregation in assay [2] was -37.3% (inactive). The nuclei count was 122% in assay [2] and 116% in assay [3]. Also, the z-score was -1.08 in assay [4] (setting [14]), 2.36 in [4] (setting [15]) and -1.06 in [4] (setting [16]). Moreover, the fluorescence slope in [6] was -0.542 (inactive); in [9], 0.00481 (inactive). In addition, the NADPH fluorescence slope in assay [7] was 8.4e-06 (inactive). Besides, the slope in assay [8] was 0.00518 (inactive). Further, the call in assay [10] was inactive.
`O=C1C2CC=C(Cl)CC2C(=O)N1CNc1ccccn1` (stereo not given): the cell count in assay [1] is 549. The inhibition in assay [1] is -1.9% (inactive); in assay [3] it was -24.7% (inactive); in assay [5], 1.98% (inactive); in assay [11], -11.9% (inactive); in assay [12], 11.3% (inactive); in assay [13] it was 18.2% (inactive). The inhibition of aggregation in assay [2] was 21.8% (inactive). Also, the values for the nuclei count in assay [2] and in [3] were 86.4% and 118%, respectively. The z-score in [4] (setting [14]) was -0.409; in assay [4] (setting [15]), 1.18; in [4] (setting [16]), -0.807. Besides, the fluorescence slope in [6] was -0.446 (inactive); in assay [9], 0.00609 (inactive). The NADPH fluorescence slope in [7] is -1.4e-05 (inactive). Moreover, in assay [8], the slope is 0.00475 (inactive). Further, in assay [10], the outcome was inactive.
Turning to `N#CC1(c2ccccc2)CCC(=NO)CC1` (stereo not given), the cell count in assay [1] came to 685. Further, the inhibition is -0.6% (inactive) in [1]; 8.8% (inactive) in assay [3]; -13.3% (inactive) in assay [5]; -5.88% (inactive) in [11]; 10.2% (inactive) in assay [12]; 20.6% (inactive) in assay [13]. In addition, the inhibition of aggregation in assay [2] is -8% (inactive). Also, the nuclei count in assay [2] was 102%; in assay [3], 86.8%. For the same molecule, the z-score in [4] (setting [14]) was -0.0727; in [4] (setting [15]), 1.42; in assay [4] (setting [16]) it was -0.351. The fluorescence slope is -0.461 (inactive) in [6] and 0.00503 (inactive) in assay [9]. Also, the NADPH fluorescence slope in assay [7] is -4.5e-05 (inactive). In addition, the slope in assay [8] is 0.00512 (inactive). Moreover, in [10], the call was inactive.
